Screening data deposited in PubChem BioAssay by National Center for Advancing Translational Sciences (NCATS).
Only some compounds are listed: those with a hit (about 3.3% of all), similar ones and a draw of the others.
Vaccinia mCherry – vaccinia inhibition (mCherry reporter); Vaccinia virus mCherry reporter infection, fluorescence; Potency, µM (series often up to 36.5 µM), usual class: inhibitors; 310,000 compounds, 0.63% hits; AID 720579; calls by dose curve; tested in A549 cells; further: nearly all actives have a fitted effect of over 35% in size
HCV inhibitor – HCV inhibition; Huh7.5.1 HCVcc-Cre infection, luciferase reporter, 44 h; Potency, µM (highest dose often 41.8 µM), usual class: inhibitors; 340,000 compounds, 3.4% hits; AID 651820; active means well fitted inhibition curve with a large enough effect; inconclusive means small, poorly fitted or top-dose-only effect, or another doubt; inactive means no such curve, though single readings can be large or run the other way
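Compounds are dispensed onto cells plated 4 h earlier at 1,000 per well, with HCVcc-Cre virus (about 0.5 moi) added next. Following 44 h of culture, luminescent signal is measured for 15 sec after 15 min with substrate at room temperature.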
Vaccinia Venus – inhibitors of vaccinia virus (Venus reporter) | Vaccinia virus Venus reporter expression, fluorescence | Potency, µM (top dose mostly 36.5 µM), usual class: inhibitors | 330,000 compounds, 0.46% hits | AID 720580; calls by dose curve; tested in A549 cells; further: nearly all actives have a fitted effect of over 30% in size
Large screens that a line does not name were inactive.

Brc1cccc(Nc2nc(-c3cccnc3)cs2)c1	Vaccinia mCherry inconclusive, HCV inhibitor 10µM
COc1ccc(N(C(=O)c2snc(C(N)=O)c2N)C(C(=O)NC2CCCCC2)c2ccc(C)o2)c(OC)c1 (stereo not drawn)	HCV inhibitor inconclusive
Cc1cnc(-n2ncc(C(=O)NCC3CCCN(C)C3)c2C)nc1-c1cccs1 (stereo not drawn)	none (no result: HCV inhibitor)
Cc1ccc(C(=O)N/C(=C\c2ccc(-c3ccc(Br)cc3)o2)C(=O)NC2CCS(=O)(=O)C2)cc1 (stereo not drawn)	HCV inhibitor inconclusive
CC1Cc2ccccc2N1S(=O)(=O)c1nnc(NC(=O)c2ccccc2Br)s1 (stereo not drawn)	none (no result: HCV inhibitor)
Cc1ccc(Cn2ccc(=O)c(OCc3ccccc3)c2C)cc1	none
Cc1nc(C)c(C(=O)N2CCc3c(cnc(C)c3CNC(=O)c3cncs3)C2)s1	none (no result: HCV inhibitor)
COc1ccc(OC)c(S(=O)(=O)Nc2ccc(-c3ccc4nncn4n3)cc2)c1	Vaccinia mCherry 8.91µM, HCV inhibitor inconclusive, Vaccinia Venus 10µM
CCOC(=O)N1CCC(NC(=O)CCc2c(C)nc3nc(C)nn3c2C)CC1	none
Cc1[nH]c(N=Nc2ccccc2)nc1N=Nc1ccccc1	Vaccinia mCherry inconclusive, HCV inhibitor 13µM
C#CCN(C[C@@H]1[C@@H](OC(=O)NCc2ccco2)[C@@H](OC(=O)NCc2ccco2)Cn2c(=O)ccc(=O)n21)S(=O)(=O)c1ccc(C)cc1	Vaccinia mCherry inconclusive, Vaccinia Venus 7.9µM (no result: HCV inhibitor)
O=C(NC(CSSCC(NC(=O)c1ccccc1)C(=O)O)C(=O)O)c1ccccc1 (stereo not drawn)	HCV inhibitor 1.58µM
COc1cc(CNc2cccc3[nH]c(C(F)(F)F)nc23)cc(OC)c1	HCV inhibitor 11.2µM (no result: Vaccinia mCherry, Vaccinia Venus)
COc1ccc(-c2ccc3oc(-c4ccsc4)cc(=O)c3c2)cc1F	none
CCC(=O)N1N=C(c2cccs2)CC1c1ccc(C)cc1 (stereo not drawn)	none (no result: Vaccinia mCherry, Vaccinia Venus)
O=C(CCCC1=NS(=O)(=O)c2ccccc2N1)OCc1ccc(Cl)cc1	none
NC(=O)Nc1ccc(/C=C2\C=Cc3ccccc32)cc1	none (no result: HCV inhibitor)
CCC1(C2CCN(C(=O)c3coc4c3C(=O)CCC4)CC2)NC(=O)N(CCc2scnc2C)C1=O (stereo not drawn)	none (no result: HCV inhibitor)
CS(=O)(=O)c1ccccc1NC(=O)COc1ccccc1C(=O)Nc1ccccc1	none (no result: HCV inhibitor)
O=c1[nH]nc(SCCS(=O)(=O)c2ccc(F)cc2)n1-c1ccc2c(c1)OCCO2	Vaccinia mCherry inconclusive, Vaccinia Venus 1.6µM
CCc1nc2ccc(C(=O)Nc3ccc(OC)c(OC)c3)cn2c1N(C)C(=O)Cc1ccccc1	none (no result: HCV inhibitor)
COc1ccc(CNC(=O)Cc2csc3nc(-c4ccc(F)cc4)cn23)cc1	none (no result: HCV inhibitor)
CC(=O)N/C(=C/c1ccc(OS(=O)(=O)c2ccc(C)cc2)cc1)C(=O)Nc1ccc(C(=O)O)cc1	none
CC1CN(C(=O)COC(=O)c2ccc(Cl)c(S(=O)(=O)N3CCCCC3)c2)CC(C)O1 (stereo not drawn)	none
CN1CCCCCC1C(=O)NCC1Cc2cc(-c3cnccn3)ccc2O1 (stereo not drawn)	none (no result: HCV inhibitor)
COc1ccc(CCNC(=O)c2cc(C)oc2C)cc1	none (no result: Vaccinia mCherry, Vaccinia Venus)
O=C(c1cnsn1)N1CCOc2ccc(CN3CCOCC3)cc2C1	none (no result: HCV inhibitor)
Cc1cccc(-c2sc(Nc3ccccc3)n[n+]2-c2ccc(F)cc2)c1	none
CCN(CCNC(=O)C1CCN(Cc2nc(-c3ccc(Cl)cc3)oc2C)CC1)c1ccccc1	Vaccinia mCherry 12.6µM, Vaccinia Venus inconclusive
CC(=O)c1c(C)[nH]c(C(=O)Nc2nccs2)c1C	HCV inhibitor 10µM, Vaccinia Venus inconclusive
O=C(Nc1ccc2c(c1)N(C1CCCC1)C(=O)c1ccccc1S2)c1ccccc1F	none (no result: HCV inhibitor)
CCC(CO)Oc1cc(NCc2ccccc2C(F)(F)F)c2ncn(C(C)C)c2c1 (stereo not drawn)	HCV inhibitor 1.3µM
NNc1nc2c(-c3cccc(C(F)(F)F)c3)nnn2c2ccccc12	Vaccinia mCherry inconclusive, HCV inhibitor 14.1µM
O=C1NC(=S)NC(=O)C1=Cc1cccc2cc3ccccc3cc12	Vaccinia mCherry inconclusive, HCV inhibitor 10µM, Vaccinia Venus 11µM
Cn1c(=O)oc2cc(S(=O)(=O)Nc3ccc(F)cc3)ccc21	none (no result: Vaccinia mCherry, Vaccinia Venus)
CCN(Cc1ccccc1)S(=O)(=O)c1ccc(C(=O)N(CCCN(C)C)c2nc3ccc(F)cc3s2)cc1	HCV inhibitor inconclusive
CC1(C)CC(NC(=O)COc2ccc(Cl)cc2Cl)CC(C)(C)N1	HCV inhibitor inconclusive
O=C(Nc1ccn(Cc2c(F)c(F)cc(F)c2F)n1)c1ccc(COc2ccc(Cl)cc2Cl)o1	HCV inhibitor 13µM (no result: Vaccinia mCherry, Vaccinia Venus)
O=C(NC1CCCCC1)C(c1cccnc1)N(C(=O)CCl)c1cccc(Cl)c1 (stereo not drawn)	Vaccinia mCherry inconclusive, HCV inhibitor 0.891µM, Vaccinia Venus inconclusive
COc1ccc(Nc2c(-c3ccc(C)o3)nc3cc(C)ccn23)cc1	none (no result: HCV inhibitor)
CCOc1ccccc1CN1C(=O)c2ccccc2C1C(=O)NC1CCCCCC1 (stereo not drawn)	none (no result: HCV inhibitor)
COc1ccc(COCC(O)CN2CCN(S(=O)(=O)c3c(F)cccc3F)CC2)cc1OC (stereo not drawn)	HCV inhibitor 35µM
CN(C)C=Nc1ccc([N+](=O)[O-])c2ccccc12	none (no result: HCV inhibitor)
CNc1ccc(/C=C2\C=Cc3ccccc32)cc1I	none (no result: HCV inhibitor)
Cc1nnc(C)c2c(C)n(Cc3ccc4c(c3)OCO4)c(C)c12	HCV inhibitor 4.5µM (no result: Vaccinia mCherry, Vaccinia Venus)
CCN(CC)CCN(C(=O)c1ccc(C(=O)c2ccccc2)cc1)c1nc2cc3c(cc2s1)OCO3	Vaccinia mCherry inconclusive
COc1ccc(NS(=O)(=O)c2cccc(C(=O)NNC(=O)c3cc(C)oc3C)c2)cc1	none
COc1ccc(COC(=O)c2ccc(Cl)c(S(=O)(=O)N3CC(C)OC(C)C3)c2)cc1 (stereo not drawn)	HCV inhibitor 14µM
O=C(c1ccco1)N1CCN(C(=O)c2cccn3c(=O)c4c5c(sc4nc23)CCCC5)CC1	none (no result: Vaccinia mCherry, Vaccinia Venus)
O=[N+]([O-])c1ccc(-c2csc(NN=C3CCCC3)n2)cc1	HCV inhibitor 8.91µM
Nc1nc2c(nc(N3CCOCC3)n2COCCO)c(=O)[nH]1	none (no result: HCV inhibitor)
O=C(c1cnn2c(C(F)(F)F)cc(-c3ccccc3)nc12)N1CCCCC1c1cccnc1 (stereo not drawn)	none
CCCCNC(=O)Cn1c(=O)c2c(ncn2CC)n(Cc2ccccc2)c1=O	none (no result: Vaccinia mCherry, Vaccinia Venus)
COc1cc(-c2cnc3ccccc3c2)cc2c1OCCN(C(=O)Cn1nccc1C)C2	none (no result: HCV inhibitor)
COc1ccc(NC(=O)CSC2=C(C#N)C(c3ccco3)C(C(=O)Nc3nc4ccccc4s3)=C(C)N2)cc1 (stereo not drawn)	HCV inhibitor inconclusive (no result: Vaccinia mCherry)
Fc1cccc(-c2cc3nc4c(c(N5CCOCC5)n3n2)CCCC4)c1	HCV inhibitor 3.5µM
Cc1cc(-n2c(C)cc(C(=O)CSc3ncnc4ccccc34)c2C)no1	HCV inhibitor 2.8µM (no result: Vaccinia mCherry, Vaccinia Venus)
Cc1ccc(C(=O)N2CCCC2)cc1S(=O)(=O)Nc1cccc(C)c1C	none
COc1cccc(-c2nnc3n2N=C(c2cc(OC)ccc2OC)CS3)c1	HCV inhibitor 10µM (no result: Vaccinia mCherry, Vaccinia Venus)
CCCCN(C(=O)c1ccc(NC2CC2)c([N+](=O)[O-])c1)c1c(N)n(CCCC)c(=O)[nH]c1=O	HCV inhibitor inconclusive
Clc1ccc2c(c1)c1ccccc1n2CN1CCOCC1	HCV inhibitor inconclusive, Vaccinia Venus inconclusive
COc1cccc(OCc2cc(C(=O)NCc3cnc4ccccn34)no2)c1	HCV inhibitor 8.9µM (no result: Vaccinia mCherry, Vaccinia Venus)
C#CC(=O)N(c1ccc(OC)c(OC)c1)C(C(=O)NC1CCCC1)c1cccs1 (stereo not drawn)	Vaccinia mCherry inconclusive, HCV inhibitor 0.316µM, Vaccinia Venus inconclusive
COc1ccc2cc3c(N)nn(C(=O)Cc4ccccc4OC)c3nc2c1	HCV inhibitor inconclusive
COC(=O)c1cc2ccccc2c([N+](=O)[O-])c1O	none
CCOc1ccc(-c2cc(-c3nc(-c4cc(OC)c(OC)c(OC)c4)no3)[nH]n2)cc1	none (no result: HCV inhibitor)
CCCOc1ccc(/C=N/Nc2ccccn2)cc1OC	HCV inhibitor inconclusive
COC(=O)C1=CN(c2ccc(F)cc2)C(N)=C(C#N)C1c1cccc(OC)c1OC (stereo not drawn)	Vaccinia mCherry inconclusive (no result: HCV inhibitor)
CCOC(=O)c1c(C)oc2ccc(N(C(=O)Oc3ccccc3)S(=O)(=O)c3ccccc3)cc12	Vaccinia mCherry inconclusive (no result: HCV inhibitor)
CCN(C(=O)CCNC(=O)Cn1cnc2ccccc2c1=O)c1cc(OC)ccc1OC	none (no result: HCV inhibitor)
COc1cc(NC(=O)c2cc(-c3ccccc3Cl)on2)cc(OC)c1OC	HCV inhibitor 1.12µM, Vaccinia Venus inconclusive
OCCN=C1CCCc2c1[nH]c1ccc(Br)cc21	HCV inhibitor 5.6µM
